# High-throughput results from PubChem.
# Sampled rows, rich in hits. Any-hit rate of the full collection: about 3.8%.
# Nrf2 inh: inhibitors of Nrf2 signaling; AID 504444; A549 ARE-Fluc reporter, luciferase luminescence, 18-24 h; hit rate 2.1% among 360,000; Potency, µM (top dose mostly 46 µM), inactives show at the highest dose activity change, negative = inhibition, actives largely listed as inhibitors; note: % is set by controls: 0 for no effect and ±100 for the full control effect; nearly all actives have a fitted effect of over 60% in size
#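 Nrf2 activity is the BugLite luminescence, read 15 min after reagent at room temperature, following CellTiter-Fluor cytotoxicity readout (30 min, 37C). Compound titrations were applied for 18-24 h to 5000 A549 ARE_Fluc cells/well in 5% FBS OPTI-MEM.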
# IDH1 R132H inh: human IDH1 R132H inhibition; O75874; IDH1-R132H enzyme, NADPH consumption, diaphorase/resazurin fluorescence; Potency, µM (titrated, usually from 76.6 µM), for the others: top-dose activity change, negative = inhibition, most hits filed as inhibitors; hit rate 0.093% among 390,000; AID 602179; note: % is set by controls: 0 for no effect and ±100 for the full control effect; nearly all actives have a fitted effect of over 65% in size
# Target sequence (O75874 whole entry R132H, stated change not applied): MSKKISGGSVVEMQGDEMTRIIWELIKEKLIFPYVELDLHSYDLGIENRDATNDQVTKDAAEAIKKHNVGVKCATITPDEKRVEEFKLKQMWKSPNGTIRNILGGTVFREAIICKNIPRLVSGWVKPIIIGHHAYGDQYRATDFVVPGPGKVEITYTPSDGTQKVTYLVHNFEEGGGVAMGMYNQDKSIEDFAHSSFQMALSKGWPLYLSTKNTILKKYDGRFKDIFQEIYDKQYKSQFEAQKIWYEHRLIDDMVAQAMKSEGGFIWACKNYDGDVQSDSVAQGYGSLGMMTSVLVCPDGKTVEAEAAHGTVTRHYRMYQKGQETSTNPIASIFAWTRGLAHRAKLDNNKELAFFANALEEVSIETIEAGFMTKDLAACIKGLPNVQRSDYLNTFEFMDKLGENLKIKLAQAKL
#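 IDH1-R132H (0.5 ug/mL dispensed) in pH 7.5 Tris buffer was preincubated 30 min with compound, then given a substrate mix of 0.016 mM NADPH and 2 mM alpha-KG for 80 min at room temperature; remaining NADPH was read by diaphorase/resazurin fluorescence.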
# A549 viability: counter-screen for Nrf2 inhibitors: cytotoxicity in A549 cells. A549 ARE-Fluc cells, CellTiter-Fluor viability, 18-24 h. Potency, µM (titrated, usually from 46 µM), without a hit: at the highest dose activity change, negative = cytotoxicity, most hits filed as inhibitors. hit rate 0.16% among 390,000. AID 504648; note: % is set by controls: 0 for no effect and ±100 for the full control effect
#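 Cytotoxicity counterscreen: CellTiter-Fluor fluorescence was measured in A549 ARE_Fluc cells after 18-24 h of compound exposure in a concentration series. The subsequent BugLite luminescent read reports ARE-luciferase activity.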
# Nrf2 ARE act: activators of Nrf2 (ARE) signaling; AREc32 ARE-luciferase reporter (MCF7-derived line), luminescence, 24 h; Potency, µM (top dose mostly 46.1 µM), for the others: top-dose activation, actives largely listed as activators; hit rate 0.31% among 410,000; AID 624171; note: % of control where 0% means no effect; nearly all actives have a fitted effect of over 65% in size
#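 Luciferase luminescence (Steady-Glo, 30 min at room temperature) served as the read-out of ARE activation in AREc32 cells treated with compounds for 24 hr at 37 deg C.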
# ELG1 repair inh: ELG1-dependent DNA repair inhibition; HEK293T ELG1-luciferase reporter, luminescence, 16 h; DNA damage induced by 5-fluorouridine; Potency, µM (top dose mostly 46.1 µM), without a hit: top-dose activity change, negative = inhibition, actives largely listed as inhibitors; hit rate 2.3% among 330,000; note: % is set by controls: 0 for no effect and ±100 for the full control effect; nearly all actives have a fitted effect of over 55% in size
#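 Luminescence from the luciferase reporter, measured 30 min after ONE-Glo reagent at room temperature, was the read-out. Beforehand, 2,000 cells per well were exposed for 16 hr at 37 °C to 5-fluorouridine together with compound or vehicle.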
# An asterisk follows results filed as active; ? = inconclusive; . = no result shown; [ ] = dose if it differs, or a comment. Calls come from the whole dose curve; as a rule, active = well fitted curve in the direction sought with a large enough effect; inconclusive = small, poorly fitted or top-dose-only effect, or another doubt; inactive = no such curve, though single readings can be large; an effect the other way counts as inactive or inconclusive. Potency is the fitted concentration of half-maximal effect.
SMILES,Nrf2 inh,IDH1 R132H inh,A549 viability,Nrf2 ARE act,ELG1 repair inh
COc1ccc(COC(=O)CCNC(=O)c2ccc(Cl)cc2)cc1,11.9%,-0.6%,-1.0%,0.2%,?
COCCOC(=O)c1c(N)n(Cc2ccc(OC)cc2)c2nc3ccccc3nc12,-7.7%,3.0%,-12.5%,2.6%,14.6µM*
COC(=O)c1ccc(NC(=O)CSc2nc3ccc(N4C(=O)C5C6C=CC(C6)C5C4=O)cc3s2)cc1 (stereo unspecified),18.4µM*,-0.5%,?,0.1%,13µM*
CC(C)CNC(=O)c1c(N)n(Cc2ccc3c(c2)OCO3)c2nc3ccccc3nc12,?,-5.4%,?,0.4%,?
COc1ccc(C(=O)CN2CCCCC2)cc1,1.3%,-16.2%,5.1%,-0.4%,?
COc1cc([N+](=O)[O-])c2nc(C)ccc2c1[N+](=O)[O-],-7.1%,9.5%,-8.4%,17.8µM*,.
CC(C)CCNC(=O)c1c(N)n(Cc2ccc3c(c2)OCO3)c2nc3ccccc3nc12,20.6µM*,-3.2%,16.4µM*,0.1%,?
COc1ccnc(N=CNOCc2ccc(C)cc2)c1C#N,14.1%,0.1%,?,1.0%,?
CN(C)S(=O)(=O)c1ccc(C(=O)NNc2nc(-c3ccccc3)c3cc(Br)ccc3n2)cc1,13µM*,-2.5%,-20.3%,5.0%,23.1µM*
OCc1cccc[n+]1CCc1ccccc1,7.31µM*,1.3%,-1.7%,-0.1%,.
C=CCS(=O)(=O)N1CCC(CCOc2ccccc2)(C(=O)OCC)CC1,3.9%,-4.4%,-0.4%,0.3%,?
CSc1ccccc1NC(=O)CN(C)CC(=O)c1[nH]c(C)c(C(C)=O)c1C,?,9.1%,-8.5%,0.7%,16.4µM*
Cc1ccc(NC(=O)c2snnc2C)cc1Cl,?,8.1%,-10.5%,5.3%,?
CCCCn1c(=O)c(C(=O)Nc2ncccc2C)c(O)c2ccccc21,?,3.9%,-17.8%,2.7%[9.22 µM],-13.8%
C#C[C@]1(O)CC[C@H]2[C@@H]3CCC4=Cc5nc6nc7ccccc7n6cc5C[C@]4(C)[C@H]3CC[C@@]21C,?,2.8%,?,?,7.94µM*
O=C(COc1ccc(Cl)cc1)N1CCN(Cc2ccc([N+](=O)[O-])cc2)CC1,?,-5.0%,-21.3%,6.0%,?
O=C(c1cncc(Br)c1)N1CCN(S(=O)(=O)c2ccc3ccccc3c2)CC1,?,0.5%,0.6%,2.1%,?
Cc1ccc(NC(=O)C2CCCN(C(=O)c3cnn(-c4ccccc4)c3-n3cccc3)C2)cc1 (stereo unspecified),13µM*,-17.9%,-6.1%,0.6%,.
COc1cc(O)cc2c1C(=O)O[C@@H](C)CCCC(=O)CCCCC2,?,0.0%,14.0%,-0.6%,0.0%
Cc1ccc(C(=O)Nc2c(C(=O)Nc3ccc(C)c(C)c3)sc3nc(C)cc(C)c23)cc1,?,0.6%,-11.5%,7.7%,.
Cc1nn(C(C)(C)C)c(C)c1/C=N/OC(=O)Nc1ccc(Cl)c(Cl)c1,1.84µM*,4.2%,6.8%,-2.3%,-21.4%
CC(C)(C)NC(=O)N1c2ccccc2Sc2ccccc21,1.7%,-5.0%,-6.2%,-1.0%,?
CCOC(=O)C(=CNc1ccc(C(O)(C(=O)OCC)C(F)(F)F)cc1C)C(=O)OCC (stereo unspecified),?,6.9%,-2.9%,5.2%,18.4µM*
C=C1C(=O)[C@@]23C[C@H]4[C@@H]5[C@@]6(C)CCC[C@@]57[C@@H]2[C@@H](O)[C@@H]1C[C@H]3[C@H]7N4C6,23.1µM*,-11.9%,13µM*,-2.8%,.
COc1ccc(OCC(=O)N2CCN(Cc3nc4cc([N+](=O)[O-])ccc4n3C)CC2)cc1,23.1µM*,-3.2%,-19.9%,5.7%,?
SMILES,Nrf2 inh,IDH1 R132H inh,A549 viability,Nrf2 ARE act,ELG1 repair inh
Cc1cnn(-c2cc(Oc3ccccc3)ncn2)c1,21.8%,5.8%,-1.7%,4.1%,?
c1ccc2nc3ccccc3nc2c1,20.6µM*,-13.2%,?,3.8%,2.4%
CC(C)OCCCNC(=O)c1c(N)n(Cc2cccs2)c2nc3ccccc3nc12,?,-5.9%,?,-3.7%,16.4µM*
NC(=O)c1ccc(N=Nc2c(O)[nH]c(=O)[nH]c2=O)cc1,.,.,.,.,8.9%
CCN(C[C@H]1N[C@@](CC)(C(=O)OC)[C@H]2C(=O)N(Cc3ccccc3)C(=O)[C@@H]12)S(=O)(=O)c1ccc(C)cc1,-4.4%,9.4%,-3.9%,0.6%,?
COc1ccc(-c2oc(=O)n(C)c2-c2ccc(OC)cc2)cc1,-22.0%,-3.9%,7.8%,7.3%,?
O=c1[nH]c(O)c(N=Nc2cc([N+](=O)[O-])ccc2O)c(=O)[nH]1,-1.4%,0.0%,23.1µM*,-0.3%,-3.2%
O=C(Nc1ccc2c(c1)OCO2)c1cccn(Cc2ccccc2)c1=O,.,4.6%,-11.7%,1.3%,.
CNC(=O)Nc1ccc(C(=O)N/N=C\C23CC[C@@H](O)CC2(O)CC[C@@H]2[C@@H]3CCC3(C)C(C4=CC(=O)OC4)CCC23O)cc1 (stereo partly specified),?,5.4%,-16.2%,-1.0%,-12.7%
OCCNc1c2c(nc3ccccc13)CCCC2,15.1%,4.0%,-7.8%,-0.1%,-18.7%
CC1(C)Cc2c(sc3nc4n(-c5ccccc5)c(=O)c(CCC(=O)O)nn4c(=O)c23)CO1,6.7%,2.2%,-0.6%,-0.7%,?
C[n+]1c2ccccc2nc2ccc(NCCO)cc21,?,17.7%,16.4µM*,0.2%,8.2µM*
COc1ccc(NC(c2ccccc2F)P(=O)(Oc2ccccc2)Oc2ccccc2)cc1 (stereo unspecified),-18.4%,-6.5%,1.2%,3.0%,18.4µM*
CSc1cccc(NC(=O)C2CCN(C(=O)c3cnn(-c4ccccc4)c3-n3cccc3)CC2)c1,23.1µM*,0.0%,-22.2%,7.0%,.
CC(C)CCOP(=O)(c1ccc(N(C)C)cc1)C(O)c1ccc(Cl)cc1Cl (stereo unspecified),?,9.9%,?,0.3%,?
CCOc1ccc(Nc2c(S(=O)(=O)c3ccc(C)cc3)cnc3ccccc23)cc1,23.1µM*,0.0%,-14.0%,0.8%,.
CCN(CC)S(=O)(=O)c1cc(NC(=O)C(C)N2CC=C(c3ccccc3)CC2)ccc1C (stereo unspecified),?,-4.4%,-18.4%,2.6%,14.6µM*
Cc1cc2oc(=O)cc(-c3ccccc3)c2c(C)c1-c1ccc(CO)cc1,-17.5%,-27.6%,11.9%,5.3%,?
CNc1ccc2nc3ccccc3[n+](C)c2c1,6.51µM*,16.1%,7.31µM*,-0.2%,1.64µM*
COCCNC(=O)c1c(N)n(CCC(C)C)c2nc3ccccc3nc12,?,1.9%,12.5%,6.5%,5.8µM*
CC(C)CCn1c(N)c(C(=O)NCc2cccs2)c2nc3ccccc3nc21,-21.5%,3.0%,3.8%,-0.9%,6.51µM*
